Laboratory results from PubChem BioAssay (NCATS).

Biological target: Glucocorticoid receptor (Homo sapiens) (UniProt P04150)
Assay: GR-GFP Redistribution (AID 450)
Details: U2OS GR-GFP nuclear translocation, laser cytometry, 2 h; series mostly up to 20.6 µM;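 active = compounds whose dose series gives a full or clear partial fitted curve of increased nuclear translocation; inconclusive = weak partial curve or effect only at the top dose; inactive = no dose-dependent translocation response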
Potency is the fitted concentration of half-maximal effect.

Chain of Glucocorticoid receptor (Homo sapiens) (P04150 whole entry, looked up): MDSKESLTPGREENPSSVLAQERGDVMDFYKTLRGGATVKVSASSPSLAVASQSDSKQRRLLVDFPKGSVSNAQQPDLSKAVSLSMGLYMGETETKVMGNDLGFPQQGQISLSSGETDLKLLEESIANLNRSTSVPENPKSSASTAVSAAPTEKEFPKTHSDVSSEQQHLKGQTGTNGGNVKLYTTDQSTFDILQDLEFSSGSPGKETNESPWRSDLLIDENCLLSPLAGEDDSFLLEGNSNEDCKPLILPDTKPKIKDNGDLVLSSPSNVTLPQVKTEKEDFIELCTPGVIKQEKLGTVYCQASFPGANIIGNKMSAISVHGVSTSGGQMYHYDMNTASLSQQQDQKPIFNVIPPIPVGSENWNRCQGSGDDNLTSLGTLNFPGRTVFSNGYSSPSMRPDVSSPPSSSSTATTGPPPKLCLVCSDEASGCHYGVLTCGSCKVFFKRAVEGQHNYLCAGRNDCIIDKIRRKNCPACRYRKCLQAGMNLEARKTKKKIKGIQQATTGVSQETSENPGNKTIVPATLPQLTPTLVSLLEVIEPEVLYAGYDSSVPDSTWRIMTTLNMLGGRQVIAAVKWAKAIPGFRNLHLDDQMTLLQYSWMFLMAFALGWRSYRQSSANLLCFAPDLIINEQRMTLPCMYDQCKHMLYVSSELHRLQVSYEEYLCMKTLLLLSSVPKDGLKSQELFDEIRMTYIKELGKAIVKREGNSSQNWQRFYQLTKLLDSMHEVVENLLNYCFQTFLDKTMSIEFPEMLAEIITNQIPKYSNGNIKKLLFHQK

Potency, inactive:
CCOC(=O)C1/C(=N\O)CC(C)(O)C(C(=O)OCC)C1c1ccc(N(C)C)cc1 (stereo not given) > 20.6 µM, CN1CCN(Cc2c(O)ccc3c(-c4ccccc4)cc(=O)oc23)CC1 > 20.6 µM, N#CC1(c2ccccc2)CCC(=NO)CC1 (stereo not given) > 20.6 µM, CC1(C)NC(=O)N(CC(O)COc2ccccc2C(=O)Nc2ccccc2)C1=O (stereo not given) > 20.6 µM, COc1ccccc1C1/C(=C(/O)c2cnn(-c3ccccc3)c2C)C(=O)C(=O)N1CCN(C)C (stereo not given) > 20.6 µM, O=c1[nH]c(-c2ccccn2)nc2ccccc12 > 20.6 µM, CCOC(=O)C1=C(C)N=C2SC(C)C(=O)N2C1c1ccc(OC(C)=O)c(OC)c1 (stereo not given) > 20.6 µM, C=CCc1c(C)nc(SCCC)[nH]c1=O > 20.6 µM, Cc1sccc1C1C(C#N)=C(N)SC(N)=C1C#N > 20.6 µM, COCc1[nH]nc2c1C(c1cccc(OC)c1)C(C#N)=C(N)O2 (stereo not given) > 20.6 µM, COc1ccc(N2CCN(c3nc4c(c(=O)[nH]c(=O)n4C)n3CCCc3ccccc3)CC2)cc1 > 20.6 µM, CN/C(=C/[N+](=O)[O-])NCCSCc1ccc(CN(C)C)o1 > 20.6 µM, Cc1cc(C)nc(NC2=NCC(=O)N2c2cccc(Cl)c2)n1 > 20.6 µM, CN1c2ccccc2N(C)C1c1c(O)ccc2ccccc12 > 20.6 µM, CCOC(=O)CNC(=O)CCCCCC(=O)NCC(=O)OCC > 20.6 µM, CCc1[nH]c(=O)c(C#N)c2c1CSC(C)(C)C2 > 20.6 µM, Cc1ccc(C(=O)NCC(C)(C)O)cc1 > 20.6 µM, O=S(=O)(N[C@@H]1C[C@H]2CC[C@@H]1C2)c1cccs1 > 20.6 µM, CCOc1cccc(NC(=O)C2CC(=O)NC(=Nc3ccccc3)S2)c1 (stereo not given) > 20.6 µM, COc1ccc(C2=Nn3c(nnc3-c3cccnc3)SC2)cc1OC > 20.6 µM, COc1ccc2nc(SCC(=O)O)nc(C)c2c1 > 20.6 µM, C=CCn1cnc2c(c1=O)c1nc3ccccc3nc1n2-c1ccc(Cl)cc1 > 20.6 µM, COc1cccc(Cn2c(OCC3CCCO3)nc3c2c(=O)n(C)c(=O)n3C)c1 (stereo not given) > 20.6 µM, Cc1ccc(C(=O)C2=C(O)C(=O)N(c3ncccn3)C2c2ccc(Cl)cc2)o1 (stereo not given) > 20.6 µM, CCOc1cccc(N2C(=O)CC(N(CCc3ccc(OC)c(OC)c3)C(=O)CC)C2=O)c1 (stereo not given) > 20.6 µM, Cn1c(=O)n(CC(=O)Nc2ccccc2)c2ccccc21 > 20.6 µM, CC(O)c1n(C)c(Cl)c[n+]1C (stereo not given) > 20.6 µM, O=C(CN1C2=NCCN2c2ccccc21)N1CCOCC1 > 20.6 µM, CCOC(=O)c1ccc(NC(=O)Cn2nnc3ccccc32)cc1 > 20.6 µM, COCCNc1oc(-c2ccc(Cl)cc2)nc1C#N > 20.6 µM, COC(=O)C(NC(=O)c1ccco1)(Nc1nc(C)cs1)C(F)(F)F (stereo not given) > 20.6 µM, COc1ccccc1Cn1c2nc3ccccc3nc2c2c(=O)n(CC(C)C)cnc21 > 20.6 µM, C=C1C2(C(=O)Nc3nccs3)CCC(C2)C1(C)C (stereo not given) > 20.6 µM, Clc1ccccc1-c1nn2c(-c3ccccn3)nnc2s1 > 20.6 µM, COc1ccc(C(=O)OC(C)CN2CCN(C)CC2)cc1OC (stereo not given) > 20.6 µM, Cc1cc(O)ccc1-c1cnc2ccccc2n1 > 20.6 µM, N#C/C(C(=O)N1CCCCC1)=C1\Nc2ccccc2S1 > 20.6 µM, CC1(C)CC(=O)C(C=N)=C(O)C1 > 20.6 µM, O=C(CN1CCc2[nH]c3ccccc3c2C1)N1CCCCC1 > 20.6 µM, O=S(=O)(c1ccccc1)N(CC(O)CN1CCCCC1)c1ccccc1 (stereo not given) > 20.6 µM
